Records with an inconclusive call do not appear. Where a call stands in place of a potency, no number is given. Unmarked numbers belong to inactive results. Active and inactive are the calls of the source. Calls follow the shape of the dose curve; as a rule, active = well fitted cell-killing curve with a large enough effect in the repeat runs; inconclusive = weak or mixed curves, or effect the other way; inactive = flat fitted curve, though single readings scatter.
What was measured:
[1] = cAMP Responsive Elements (CRE) small molecule antagonists, cell-based qHTS assay: qHTS cell viability counter screen (AID 2060913); settings: CRE-bla HEK293T viability, CellTiter-Glo luminescence, 5 h; series mostly up to 92.4 µM; also: nearly all actives have a fitted effect of over 40% in size
Method in brief: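 Steps: cells plated and held 18 hrs at 37 C/5% CO2; compounds and NKH477 (0.25 uM final) added; 3 hrs incubation; reporter substrate read; CellTiter-Glo added to measure cytotoxicity by luminescence.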

[2] = cAMP Responsive Elements (CRE) small molecule agonists, cell-based qHTS assay: qHTS cell viability counter screen (AID 2060914); settings: CRE-bla HEK293T viability, CellTiter-Glo luminescence, 5 h; series mostly up to 92.4 µM; also: nearly all actives have a fitted effect of over 50% in size
Method in brief: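 In the same wells as the reporter read, viability of CRE-bla HEK 293T cells was quantified by CellTiter-Glo luminescence after a 3 h compound exposure.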
Potency is read from the fitted curve at half-maximal effect.

Row | SMILES | Potency [1] | Potency [2] | viability change, negative = cytotoxic [1] | activity change, negative = cytotoxicity [2]
1 | CCCCCCCC/C=C/CCCOC(C)=O | inactive | inactive |  | 
2 | CCn1ccc(NS(=O)(=O)c2ccc(N)cc2)nc1=O | inactive | inactive |  | 
3 | O=C1c2ccccc2C(=O)N1SC1CCCCC1 | inactive | inactive |  | 
4 | NNC(=O)CCCCC(=O)NN | inactive | inactive |  | 
5 | CCCCCCCCCCCSCC(=O)O | inactive | inactive |  | 
6 | CCO[Si](C)(C)OCC | inactive | inactive |  | 
7 | Nc1nc(Cl)nc2c1ncn2[C@@H]1O[C@H](CO)[C@@H](O)[C@@H]1F | inactive | inactive |  | 
8 | O=C1c2c(O)ccc(Nc3ccc(CCO)cc3)c2C(=O)c2c([N+](=O)[O-])ccc(O)c21 | inactive | inactive |  | 
9 | OCCc1ccccn1 | inactive | inactive |  | 
10 | O=C(c1ccc(F)cc1)C1CCN(CCn2c(=O)[nH]c3ccccc3c2=O)CC1 | inactive | inactive |  | 
11 | Nc1ccn([C@H]2CC[C@@H](CO)O2)c(=O)n1 | inactive | inactive |  | 
12 | CCCCCCCCO[C@@H]1O[C@H](CO)[C@@H](O)[C@H](O)[C@H]1O | inactive | inactive |  | 
13 | CCOC(=O)Cn1cccc1-c1nc(-c2ccc(OC)cc2)c(-c2ccc(OC)cc2)s1 | inactive | inactive |  | 
14 | O=C1C(c2[nH]c3ccccc3c2O)=Nc2ccccc21 | inactive | inactive |  | 
15 | COc1ccnc(CS(=O)c2nc3cc(OC(F)F)ccc3[nH]2)c1OC (stereo unspecified) | inactive | inactive |  | 
16 | CCC1(CO)COCOC1 | inactive | inactive |  | 
17 | CNC(=S)NN | inactive | inactive |  | 
18 | CC(C)c1cccc(C(C)C)c1N | inactive | inactive |  | 
19 | CC1(C)C(=O)N(Cl)C(=O)N1Cl | inactive | inactive |  | 
20 | CCN1CN(CC)CN(CC)C1 | inactive | inactive |  | 
21 | CCOC(=O)C1CC(=O)C(=C(O)C2CC2)C(=O)C1 (stereo unspecified) | inactive | inactive |  | 
22 | N#Cc1ccccc1C#N | inactive | inactive |  | 
23 | CCC(C)O (stereo unspecified) | inactive | inactive |  | 

Row | SMILES | Potency [1] | Potency [2] | viability change, negative = cytotoxic [1] | activity change, negative = cytotoxicity [2]
24 | C[C@@H]1C[C@H]2[C@@H]3CCC4=CC(=O)C=C[C@]4(C)[C@@]3(F)[C@@H](O)C[C@]2(C)[C@H]1C(=O)CO | inactive | inactive |  | 
25 | CC(=O)O[C@H]1C[C@@H]2CC[C@@H]3[C@H](CC[C@@]4(C)[C@H]3C[C@H]([N+]3(C)CCCCC3)[C@@H]4OC(C)=O)[C@@]2(C)C[C@@H]1N1CCCCC1 | inactive | inactive |  | 
26 | CCCCOCCOC(=O)COc1cc(Cl)c(Cl)cc1Cl | inactive | inactive |  | 
27 | CC[C@]12CCCN3CCc4c(n(c5ccccc45)[C@@](O)(C(=O)OC)C1)[C@@H]32 | inactive | inactive |  | 
28 | O=C(O)c1ccc2c(c1)C(=O)OC2=O | inactive | inactive |  | 
29 | OCCOCCN1CCN(C(c2ccccc2)c2ccc(Cl)cc2)CC1 (stereo unspecified) | inactive | inactive |  | 
30 | c1ccc2c(c1)ccc1c3ccccc3ccc21 | inactive | inactive |  | 
31 | CCCCOC(=O)CCC(C)=O | inactive | inactive |  | 
32 | c1ccc2[nH]ccc2c1 | inactive | inactive |  | 
33 | COc1cc2c(cc1OC)CN(C(=O)[C@H](C)N[C@@H](CCc1ccccc1)C(=O)O)[C@H](C(=O)O)C2 | inactive | inactive |  | 
34 | CCCCCCCCCCCCCCC[C@H](O)[C@@H](N)CO | inactive | inactive |  | 
35 | Cc1nc(-c2ccc(OCC(C)C)c(C#N)c2)sc1C(=O)O | inactive | inactive |  | 
36 | C=C(C)C(=O)OCCOCCOCCOC(=O)C(=C)C | inactive | inactive |  | 
37 | CC(C)(C)C(=O)O | inactive | inactive |  | 
38 | CCCCC(CC)CN (stereo unspecified) | inactive | inactive |  | 
39 | CCO[C@H](Cc1ccc(OCCc2ccc(OS(C)(=O)=O)cc2)cc1)C(=O)O | inactive | inactive |  | 
40 | CCCCCCCC(OC)OC | inactive | inactive |  | 
41 | CC(C)CCCC(C)NCCC(C)C (stereo unspecified) | inactive | inactive |  | 
42 | C/C=C/C(=O)N(CC)c1ccccc1C | inactive | inactive |  | 
43 | CCOc1ccc(NC(C)=O)cc1 | inactive | inactive |  | 
44 | CC(=O)/C=C/c1ccco1 | inactive | inactive |  | 
45 | CC(O)C(C)O (stereo unspecified) | inactive | inactive |  | 
46 | NS(=O)(=O)c1ccccc1OC(F)(F)F | inactive | inactive |  | 

Row | SMILES | Potency [1] | Potency [2] | viability change, negative = cytotoxic [1] | activity change, negative = cytotoxicity [2]
47 | CCCCCCCCCCCCCC[n+]1ccccc1 | 48.6 µM (active) | 61.1 µM (active) |  | 
48 | CCN1CCCC1CNC(=O)c1cc(S(=O)(=O)CC)c(N)cc1OC (stereo unspecified) | inactive | inactive |  | 
49 | C=CC(=O)CCCCC | inactive | inactive |  | 
50 | CNCC[C@@H](Oc1ccccc1C)c1ccccc1 | inactive | inactive |  | 
51 | OC[C@@H](O)[C@@H](O[C@@H]1O[C@H](CO)[C@H](O)[C@H](O)[C@H]1O)[C@H](O)[C@@H](O)CO | inactive | inactive |  | 
52 | CC(O)COCC(C)O (stereo unspecified) | inactive | inactive |  | 
53 | CCCCCCCCCCCCCCCC(=O)O | inactive | inactive |  | 
54 | Cc1cc(O)c(C(C)(C)C)cc1Sc1cc(C(C)(C)C)c(O)cc1C | 21.6 µM (active) | 38.5 µM (active) |  | 
55 | OCC(CBr)(CBr)CBr | inactive | inactive |  | 
56 | CCCCCCCCC/C=C/CC1CC(=O)OC1=O (stereo unspecified) | inactive | inactive |  | 
57 | COCc1ccc(COC)cc1 | inactive | inactive |  | 
58 | C[N+]1([O-])CCOCC1 | inactive | inactive |  | 
59 | CC(=O)O[C@H]1CC[C@@]2(C)C(=CC[C@@H]3[C@@H]2CC[C@]2(C)C(C(C)=O)=CC[C@@H]32)C1 | inactive | inactive |  | 
60 | Clc1ccc(Nc2nnc(Cc3ccncc3)c3ccccc23)cc1 | inactive | inactive |  | 
61 | CCCCCCCCC(C)=O | inactive | inactive |  | 
62 | NC(=O)NNc1ccccc1 | inactive | inactive |  | 
63 | CNCCCC1c2ccccc2C=Cc2ccccc21 | inactive | inactive |  | 
64 | C/C=C(\C)C#N | inactive | inactive |  | 
65 | Cc1[nH]nc2c1N=C(c1ccccc1Cl)c1cc([N+](=O)[O-])ccc1N2 | inactive | inactive |  | 
66 | CCOC(=O)c1ccccc1 | inactive | inactive |  | 
67 | CCCCCCCCCC[N+](C)(CCCCCCCCCC)CCC[Si](OC)(OC)OC | 27.3 µM (active) | 24.3 µM (active) |  | 
68 | O=C(O)c1ccc2cc(C(=O)O)ccc2c1 | inactive | inactive |  | 
69 | Cn1c(=O)c2[nH]c(Br)nc2n(C)c1=O | inactive | inactive |  | 

Row | SMILES | Potency [1] | Potency [2] | viability change, negative = cytotoxic [1] | activity change, negative = cytotoxicity [2]
70 | O=C(O)CCCC[C@@H]1SC[C@@H]2NC(=O)N[C@@H]21 | inactive | inactive |  | 
71 | CN(C)Cc1ccccc1 | inactive | inactive |  | 
72 | On1ccccc1=S | 9.59 µM (active) | inactive |  | 
73 | CCOC(=O)c1ccc(N(C)C)cc1 | inactive | inactive |  | 
74 | Cc1ccccc1CCO | inactive | inactive |  | 
75 | CN1CCN(C(c2ccccc2)c2ccccc2)CC1 | inactive | inactive |  | 
76 | CNCC[C@H](Oc1cccc2ccccc12)c1cccs1 | inactive | inactive |  | 
77 | CC1CCC(C(C)CS)CC1S (stereo unspecified) | inactive | inactive |  | 
78 | C/C=C/C(=O)OCC(C)C | inactive | inactive |  | 
79 | COc1ccc2[nH]c(S(=O)Cc3ncc(C)c(OC)c3C)nc2n1 (stereo unspecified) | inactive | inactive |  | 
80 | N=C(N)c1ccccc1 | inactive | inactive |  | 
81 | CCCCCCOC(C)=O | inactive | inactive |  | 
82 | CC(C)c1ccc2cc(C(C)C)ccc2c1 | inactive | inactive |  | 
83 | COc1cc2c(cc1N)oc1ccccc12 | inactive | inactive |  | 
84 | CC1(C)OC(=O)Nc2ccc(Br)cc21 | inactive | inactive |  | 
85 | COc1ccc(C2CNC(=O)C2)cc1OC1CCCC1 (stereo unspecified) | inactive | inactive |  | 
86 | CC[C@H](C)[C@@H](C(=O)O)n1sc2ccccc2c1=O | inactive | inactive |  | 
87 | CCOC(C)=O | inactive | 24.5 µM (active) |  | 
88 | CC1(C)C(O)C(C)(C)C1O (stereo unspecified) | inactive | inactive |  | 
89 | CS(=O)(=O)c1ccc([C@@H](O)[C@@H](CF)NC(=O)C(Cl)Cl)cc1 | inactive | inactive |  | 
90 | C[C@@H]1CC(=O)NN=C1c1ccc(NN=C(C#N)C#N)cc1 | inactive | inactive |  | 
91 | COc1cc(NC(C)CCCN)c2ncccc2c1 (stereo unspecified) | inactive | inactive |  | 
92 | CCCn1cc[n+](C)c1C | inactive | inactive |  | 

Row | SMILES | Potency [1] | Potency [2] | viability change, negative = cytotoxic [1] | activity change, negative = cytotoxicity [2]
93 | O=C(OC[C@H]1O[C@@H](OC(=O)c2cc(O)c(O)c(OC(=O)c3cc(O)c(O)c(O)c3)c2)[C@H](OC(=O)c2cc(O)c(O)c(OC(=O)c3cc(O)c(O)c(O)c3)c2)[C@@H](OC(=O)c2cc(O)c(O)c(OC(=O)c3cc(O)c(O)c(O)c3)c2)[C@@H]1OC(=O)c1cc(O)c(O)c(OC(=O)c2cc(O)c(O)c(O)c2)c1)c1cc(O)c(O)c(OC(=O)c2cc(O)c(O)c(O)c2)c1 |  |  | -4.21% [at 18.9 µM] | -4.58% [at 18.9 µM]
94 | CCCCC[Si](OCC)(OCC)OCC | inactive | inactive |  | 
95 | Cc1ccc(S(N)(=O)=O)cc1 | inactive | inactive |  | 
96 | COc1ccc2c(c1)CCCC2=O | inactive | inactive |  | 
97 | CCCCCCCC/C=C\CCCCCCCC(=O)OCCO | inactive | inactive |  | 
98 | N#CCCOCCC#N | inactive | inactive |  | 
99 | CCN(CCN)c1cccc(C)c1 | inactive | inactive |  | 
100 | NCCNCCO | inactive | inactive |  | 
101 | CC(C)(Oc1ccc(CCNC(=O)c2ccc(Cl)cc2)cc1)C(=O)O | inactive | inactive |  | 
102 | C[C@H]1O[C@@H](n2cc(F)c(=O)[nH]c2=O)[C@H](O)[C@@H]1O | inactive | inactive |  | 
103 | C=C(C)C(=O)NCCCN(C)C | inactive | inactive |  | 
104 | COc1cc([C@H]2Oc3cc([C@H]4Oc5cc(O)cc(O)c5C(=O)[C@@H]4O)ccc3O[C@@H]2CO)ccc1O | inactive | inactive |  | 
105 | ClCCOCCOCCCl | inactive | inactive |  | 
106 | CC(C)(Oc1ccc(Cl)cc1)C(=O)O | inactive | inactive |  | 
107 | C/C=C/C=C/C(=O)O | inactive | inactive |  | 
108 | C=C1CC[C@H]2O[C@]2(C)CC[C@@H]2[C@@H]1CC2(C)C | inactive | inactive |  | 
109 | CC(=O)O[C@@H]1CC2CCC1(C)C2(C)C (stereo partly specified) | inactive | inactive |  | 
110 | OCc1ccccc1O | inactive | inactive |  | 
111 | COc1cc2ncnc(Nc3ccc(F)c(Cl)c3)c2cc1OCCCN1CCOCC1 | inactive | inactive |  | 
112 | CCC(CO)(CO)COCC(CC)(CO)CO | inactive | inactive |  | 
113 | COc1cc(C)c(Cc2cnc(N)nc2N)cc1OC | inactive | inactive |  | 

— PubChem BioAssay (Tox21)
